The structures appear in SMILES notation. The source made the active and inactive calls.

Test [1] relates to Plasmodium falciparum Sir2 (PF13_0152, Sir2A). Nature of the test: pfSir2 binders on small-molecule microarrays, primary screen, biochemical, small-molecule microarray, 635 nm fluorescence (AID 1098).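 Note: score merges spot fluorescence intensity with its signal-to-noise ratio.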 Conditions: small-molecule microarray binding, fluorescence 635 nm; higher = more signal.
Test [2] is described as follows: small-molecule microarray binders of probe aDKK1, primary screen, biochemical, biotinylated probe, 635/667 nm fluorescence (AID 1099).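 Note: score merges 667nm spot fluorescence with signal to noise across triplicate slides; reference of the scale not given here.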 Conditions: higher = more signal.
The nature of test [3]: small-molecule microarray binders of probe aCHRDL2, primary screen, biochemical, biotinylated probe, 635/667 nm fluorescence (AID 1100). Conditions: higher = more signal.
A short description of test [4]: splicing luciferase reporter signal modulators, primary screen, spliceosome inhibition project, cell-based, HEK293, splice +/- reporter (AID 1101).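 Note: HEK293 cells carrying a splicing-competent luciferase reporter gene; test concentration not given here.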 Conditions: luminescence, 24 h, higher = more signal, called active from +8 up or from −8 down.
For test [5], the target named is Fibroblast growth factor 10 (Homo sapiens) (UniProt O15520). Nature of the test: FGF10 binders on small-molecule microarrays, primary screen, biochemical, small-molecule microarray, 635 nm fluorescence (AID 1102). Conditions: FGF10 binding, fluorescence 635 nm, higher = more signal.
Chain of Fibroblast growth factor 10 (Homo sapiens) (O15520 whole entry, looked up): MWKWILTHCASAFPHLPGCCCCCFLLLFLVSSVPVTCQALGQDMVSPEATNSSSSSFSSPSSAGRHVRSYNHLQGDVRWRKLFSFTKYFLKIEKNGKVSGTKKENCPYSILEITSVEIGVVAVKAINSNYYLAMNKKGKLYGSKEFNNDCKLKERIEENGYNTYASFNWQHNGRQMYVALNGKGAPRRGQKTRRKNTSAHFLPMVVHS
The test system of test [6] is glycogen synthase kinase-3 (GSK3A per assay name; protocol says GSK3B). Description: GSK3 binders on small-molecule microarrays, primary screen, biochemical, small-molecule microarray, 635 nm fluorescence, GSK3A (AID 1103). Note: the record names both GSK3A and GSK3B. Conditions: small-molecule microarray binding, fluorescence 635 nm; higher = more signal.
For test [7], the target named is Epidermal growth factor receptor (Homo sapiens) (UniProt P00533). Nature of the test: EGFR binders on small-molecule microarrays, primary screen, biochemical, small-molecule microarray, 635 nm fluorescence (AID 1104).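 Note: score merges 667 nm emission intensity with spot signal to noise over triplicate slides.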 Conditions: EGFR binding, higher = more signal.
Chain of Epidermal growth factor receptor (Homo sapiens) (P00533 whole entry, looked up): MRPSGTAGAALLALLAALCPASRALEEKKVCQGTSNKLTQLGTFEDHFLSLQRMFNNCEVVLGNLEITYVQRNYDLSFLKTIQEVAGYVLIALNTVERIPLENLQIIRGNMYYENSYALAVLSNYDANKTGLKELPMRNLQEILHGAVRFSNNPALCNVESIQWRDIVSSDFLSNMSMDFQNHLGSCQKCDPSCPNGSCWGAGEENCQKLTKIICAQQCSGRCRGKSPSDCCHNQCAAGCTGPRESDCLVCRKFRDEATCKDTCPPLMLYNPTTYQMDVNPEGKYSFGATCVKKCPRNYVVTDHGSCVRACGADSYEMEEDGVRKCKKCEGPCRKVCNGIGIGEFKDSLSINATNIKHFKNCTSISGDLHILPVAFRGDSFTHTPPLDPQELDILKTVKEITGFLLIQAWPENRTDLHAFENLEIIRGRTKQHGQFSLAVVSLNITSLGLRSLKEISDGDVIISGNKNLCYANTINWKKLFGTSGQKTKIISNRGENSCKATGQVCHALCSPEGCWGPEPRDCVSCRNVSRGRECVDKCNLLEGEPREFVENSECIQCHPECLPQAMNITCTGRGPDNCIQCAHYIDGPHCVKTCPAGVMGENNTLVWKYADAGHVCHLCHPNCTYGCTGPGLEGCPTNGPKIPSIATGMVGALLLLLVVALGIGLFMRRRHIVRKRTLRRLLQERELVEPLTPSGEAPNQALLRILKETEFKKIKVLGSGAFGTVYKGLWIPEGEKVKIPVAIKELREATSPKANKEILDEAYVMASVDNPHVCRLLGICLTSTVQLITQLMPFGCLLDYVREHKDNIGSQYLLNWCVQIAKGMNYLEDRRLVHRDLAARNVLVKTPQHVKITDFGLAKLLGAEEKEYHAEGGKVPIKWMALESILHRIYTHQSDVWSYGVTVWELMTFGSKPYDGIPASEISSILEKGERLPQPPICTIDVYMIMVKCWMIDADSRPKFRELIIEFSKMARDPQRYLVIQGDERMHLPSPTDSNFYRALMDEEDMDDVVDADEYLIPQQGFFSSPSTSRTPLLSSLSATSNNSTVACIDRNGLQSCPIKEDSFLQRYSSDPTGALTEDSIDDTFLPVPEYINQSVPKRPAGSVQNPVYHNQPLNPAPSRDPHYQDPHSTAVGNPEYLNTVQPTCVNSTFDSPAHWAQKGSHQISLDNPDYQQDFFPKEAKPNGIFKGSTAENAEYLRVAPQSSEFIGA
Test [8] deals with Follistatin-related protein 3 (Homo sapiens) (UniProt O95633). Description: FSTL3 binders on small-molecule microarrays, primary screen, biochemical, small-molecule microarray, 635 nm fluorescence (AID 1105).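 Note: score merges emission near 667 nm and signal to noise per printed spot across three slides.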 Conditions: FSTL3 binding, higher = more signal.
Chain of Follistatin-related protein 3 (Homo sapiens) (O95633 whole entry, looked up): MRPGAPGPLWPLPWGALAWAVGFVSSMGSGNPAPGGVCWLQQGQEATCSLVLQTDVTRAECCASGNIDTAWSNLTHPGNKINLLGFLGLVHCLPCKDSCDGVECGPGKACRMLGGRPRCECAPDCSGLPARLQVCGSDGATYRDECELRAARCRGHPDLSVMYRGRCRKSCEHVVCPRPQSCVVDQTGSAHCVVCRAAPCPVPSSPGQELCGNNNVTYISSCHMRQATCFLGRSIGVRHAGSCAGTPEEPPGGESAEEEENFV
For test [9], the target named is Dickkopf-related protein 1 (Homo sapiens) (UniProt O94907). Nature of the test: DKK1 binders on small-molecule microarrays, primary screen, biochemical, small-molecule microarray, 635 nm fluorescence scan (AID 1106).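 Note: score merges emission near 667 nm with signal to noise over three replicate slides.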 Conditions: DKK1 binding, higher = more signal.
Chain of Dickkopf-related protein 1 (Homo sapiens) (O94907 whole entry, looked up): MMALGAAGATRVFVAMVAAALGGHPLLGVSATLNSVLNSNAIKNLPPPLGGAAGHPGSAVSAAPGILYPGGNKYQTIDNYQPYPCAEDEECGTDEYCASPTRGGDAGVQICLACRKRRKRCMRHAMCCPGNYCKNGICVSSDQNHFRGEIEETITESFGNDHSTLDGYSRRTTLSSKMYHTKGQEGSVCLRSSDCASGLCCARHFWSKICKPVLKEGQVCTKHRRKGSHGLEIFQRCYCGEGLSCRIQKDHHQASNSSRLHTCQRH
In test [10] the test system is Inhibin beta A chain (activin A). Description: INHBA (activin A) binders on microarrays, primary screen, biochemical, small-molecule microarray, 635 nm fluorescence scan (AID 1107).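 Note: mouse activin A protein probed at 4.33 µg/mL on printed slides; score merges bound-protein fluorescence near 667 nm with spot signal-to-noise.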 Conditions: small-molecule microarray binding, higher = more signal.

On to `[N-]=[N+]=Nc1ccccc1C[C@@]1(C(=O)N2CCCCC2)N=C(c2ccc(OCCCO)cc2)O[C@@H]1c1ccccc1N=[N+]=[N-]`, for which the composite z-score in test [1] worked out at 0.95; in test [2], 1.32; in [3], 1.32; in [5], 0.914; in test [6], 1.05; in [7], 0.105. For the same molecule, the composite z-score in test [8] is 0.673; in [9], -0.0252; in test [10], 1.59. The z-score in test [4] was 0.766 (inactive).
As to `O=C1OCCC=C[C@H]2OC34C=CCN(Cn5nnc6ccccc65)C(=O)[C@H]3N(CCO)C(=O)[C@@H]4C12` (stereo not given in full), the composite z-score was 1.34 in test [1]; 0.362 in test [2]; 0.254 in test [3]; -1.55 in test [5]; -1.6 in [6]; -1.77 in test [7]. Moreover, the results for the composite z-score in [8], in test [9] and in [10] were -1.04, -1.64 and -0.539, respectively. The z-score in test [4] was -0.456 (inactive).
For `Cc1ccc(S[C@]2(C(=O)NCC(C)C)CC(=O)N(Cc3cc(C(F)(F)F)cc(C(F)(F)F)c3)[C@@H]2c2ccc(CO)cc2)cc1`, the composite z-score is 0.889 in [1]; 0.209 in [2]; 0.736 in test [3]; -0.417 in test [5]; -0.725 in test [6]; -1.25 in test [7]. The composite z-score in test [8] is -0.634; in [9], -0.326; in test [10], 0.96. The z-score in test [4] is 0.585 (inactive).
Consider `CCOC(=O)C1=C[C@@H](C(C)C)N(S(=O)(=O)c2ccc(C)cc2)[C@H]1c1ccccc1F`, for which the composite z-score turned out to be 0.906 in test [1]; 0.398 in [2]; 0.603 in [3]; 0.668 in [5]; 0.791 in test [6]; 0.6 in test [7]. In addition, the composite z-score in test [8] is 0.965; in test [9], 0.336; in test [10], 0.442. Moreover, the z-score in test [4] was 1.2 (inactive).
For `COCCCNC(=O)[C@@]1(Cc2ccccc2CN=[N+]=[N-])N=C(c2ccc(OCCCO)cc2)O[C@H]1c1ccccc1CN=[N+]=[N-]`, the composite z-score in test [1] is 1.25; in test [2] it was 0.616; in test [3], 1.09; in test [5] it was 1.43; in test [6], 0.186; in test [7] it was -0.334. Moreover, the composite z-score in test [8] is 0.299; in test [9], -0.629; in test [10] it was 0.849. Besides, the z-score in [4] was -1.51 (inactive).
For `CC(C)N1CC=CC23O[C@@H]4C=CCOC(=O)[C@@H]4[C@H]2C(=O)N(CCCCCO)[C@@H]3C1=O` (stereo not given in full), the composite z-score in test [1] was 0.818; in test [2], -0.288; in test [3] it was 0.248; in test [5] it was -0.927; in [6] it was -0.69; in test [7], -0.0616. Further, the composite z-score in [8] was -0.266; in test [9], -0.758; in test [10], 0.66. For the same molecule, in [4], the z-score was -1.54 (inactive).
Regarding `COCCOC(=O)N1C(=O)[C@@]2(c3cc(C#CC4=CCCCC4)ccc31)[C@H](c1ccc(OCCO)cc1)N1[C@H](c3ccccc3)[C@H](c3ccccc3)OC(=O)[C@H]1[C@@H]2C(=O)N1CCc2cc(OC)c(OC)cc2C1`, the composite z-score is 0.774 in test [1]; 0.645 in [2]; 0.538 in test [3]; 1.09 in test [5]; 1.3 in test [6]; 0.707 in test [7]. For the same molecule, the values for the composite z-score in test [8], in test [9] and in test [10] were 1.39, 1.13 and 0.942, respectively. The z-score in test [4] is -0.992 (inactive).
`C=CCC(OC(C)=O)[C@@H]1[C@@H](N(Cc2ccc(-c3cccc(C(F)(F)F)c3)o2)C(=O)Cc2ccc(OC)cc2)c2cc(OCCCO)ccc2N1C(=O)c1ccc2ccccc2c1` (stereo not given in full): the composite z-score in [1] was 0.403; in test [2], -0.179; in [3] it was 0.577; in test [5], -0.344; in [6], -1.46; in [7], -0.488. For the same molecule, the composite z-score in [8] was 0.195; in test [9] it was -0.298; in test [10] it was 1.39. Moreover, in test [4], the z-score was -0.814 (inactive).
With `OCCCC1=CC(C2CC2)N(Cc2cccc(OC(F)(F)F)c2)CC1` (stereo not given), the composite z-score in test [1] was 1.13; in test [2] it was -0.454; in test [3] it was -0.286; in test [5], -0.963; in test [6], -0.798; in test [7], -0.651. The composite z-score in [8] was -0.556; in test [9] it was 0.161; in test [10], 0.526. In addition, in test [4], the z-score is 0.0563 (inactive).
For `CC(C)[C@@H](C(=O)O)n1cc(C2(O)CCCCC2)nn1`, the composite z-score in test [1] was 0.221; in [2], -0.184; in [3] it was -0.55; in [5] it was 0.928; in test [6], 1.09; in [7], 0.15. Further, the composite z-score in [8] is 0.457; in [9], 0.301; in [10] it was -0.352. Further, the z-score in test [4] is -0.291 (inactive).
In the case of `O=C1OCCC=C[C@H]2OC34C=CCN(CCN5CCOCC5)C(=O)[C@H]3N(CCCCCO)C(=O)[C@@H]4C12` (stereo not given in full), the composite z-score was 1.44 in test [1]; -0.235 in test [2]; -0.111 in [3]; -0.35 in test [5]; 0.454 in test [6]; -0.509 in test [7]. For the same molecule, the composite z-score in [8] was -0.379; in test [9], -0.041; in [10], -0.309. Further, the z-score in test [4] is -0.78 (inactive).

These data come from PubChem BioAssay.
